Laboratory results from PubChem BioAssay (NCATS).
Records with an inconclusive call do not appear. Activity calls are given as the source filed them. Calls follow the shape of the full dose curve.

Test: Primary qHTS to identify inhibitors of SARS-CoV-2 cell entry (AID 1645846); also: nearly all actives have a fitted effect of over 45% in size
Details: SARS-CoV-2 pseudovirus cell entry assay, luminescence; activity change, negative = inhibition: at 57.1 µM (top of the series) unless noted; series mostly up to 57.1 µM
Procedure, shortened: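 Inhibition of spike-mediated entry was scored in human ACE2-transfected Expi293F cells. Particles were MLV-pseudotyped with Wuhan-Hu-1 S carrying a 19-aa C-terminal deletion; signal was luciferase after two days, scaled between spike PP and fusion-protein-free PP.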
Potency is read from the fitted curve at half-maximal effect.

SMILES	Potency	activity change, negative = inhibition
Cc1c(F)cc2c(=O)c(C(=O)O)cn3c2c1CCC3C (configuration not stated)	inactive	–
CC1(C)[C@H](C(=O)O)N2C(=O)C[C@H]2S1(=O)=O	inactive	–
Cc1[nH]c(C)c(Cl)c(=O)c1Cl	inactive	–
Cc1cc(C2CCCCC2)n(O)c(=O)c1	17.8 µM (active)	–
COc1ccc(CCN2CCC(Nc3nc4ccccc4n3Cc3ccc(F)cc3)CC2)cc1	10 µM (active)	–
O=C(NOCC1CC1)c1ccc(F)c(F)c1Nc1ccc(I)cc1Cl	31.6 µM (active)	–
[O-][n+]1ccccc1SSc1cccc[n+]1[O-]	–	-95.2% [at 27.1 µM]
O=C(NN1CCCC1)NS(=O)(=O)c1ccc(Cl)cc1	inactive	–
NC1(c2ccc(-c3nc4ccn5c(=O)[nH]nc5c4cc3-c3ccccc3)cc2)CCC1	8.91 µM (active)	–
CCCCCCCCCCCCCCCCCCNC(=O)OC1CCN(C(=O)OC[C@H](COC(=O)N(Cc2cccc[n+]2CC)C(=O)c2ccccc2OC)OC)CC1	10 µM (active)	–
CCOc1ccccc1O[C@H](c1ccccc1)[C@H]1CNCCO1	–	0.393%
CCCNC(C)(C)COC(=O)c1ccccc1	–	3.38%
CCCCCCCCCCCCOCCOCCOCCOCCOCCOCCOCCOCCOCCO	11.2 µM (active)	–
CC(=O)N[C@H]1[C@H]([C@H](O)[C@H](O)CO)OC(C(=O)O)=C[C@@H]1N=C(N)N	–	-0.176%
CC(C)(C)C(=O)C(Oc1ccc(Cl)cc1)n1ccnc1 (configuration not stated)	20 µM (active)	–
O=C(Oc1cccc2cccnc12)c1ccccc1	8.91 µM (active)	–
CN(C)c1ccc(C(=C2C=CC(=[N+](C)C)C=C2)c2ccccc2)cc1	4.47 µM (active)	–
